Assay results as given in PubChem BioAssay (NCATS).
Results filed as inconclusive are left out. Where a call stands in place of a potency, no number is given. A number with no mark means an inactive call. Activity calls are given as the source filed them. Calls follow the shape of the dose curve; as a rule, active = well fitted inhibition curve with a large enough effect; inconclusive = small, poorly fitted or top-dose-only effect; inactive = flat fitted curve, though single readings scatter.

Columns and labels:
[1] = molecular target: Calcium and integrin-binding protein 1 (Homo sapiens) (UniProt Q99828); experiment: Primary qHTS for Identification of Calcium Integrin Binding Protein 1 (CIB1) Competitor (AID 1508620);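 also: GST tagged CIB1 binding a fluorescein labelled alphaIIb integrin peptide tracer; top concentration of the series differs between compounds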
Outline: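 Fluorescence polarization competition: GST-tagged CIB1 (1 uM final) preincubated with compound 15 min at room temperature, then FITC-labelled alphaIIb peptide (100 nM final) added. After 15 min at room temperature, polarization read at Ex 480/Em 540.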

[2] = Primary qHTS for inhibitors of nuclear receptor binding SET domain protein 2 (NSD2) in an isogenic RCH-ACV NSD2 p.E1099K mutant (9B) (AID 1645876); also: nearly all actives have a fitted effect of over 70% in size; also: potency is read from the fitted curve at half-maximal effect

Sequence of Calcium and integrin-binding protein 1 (Homo sapiens) (Q99828 whole entry, looked up): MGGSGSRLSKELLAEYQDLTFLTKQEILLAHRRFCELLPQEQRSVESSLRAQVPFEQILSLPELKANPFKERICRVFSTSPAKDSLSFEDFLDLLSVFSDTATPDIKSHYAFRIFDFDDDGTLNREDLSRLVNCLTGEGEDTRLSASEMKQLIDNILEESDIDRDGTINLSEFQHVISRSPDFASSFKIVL

| SMILES | Potency [1] | Potency [2] | activity change, negative = viability loss [2] |
| --- | --- | --- | --- |
| CC1=C(COC2OC(CO)C(O)C(O)C2O)C(C(CO)C(=O)O)CC1 (stereo unspecified) | inactive | inactive |  |
| CC(/C=C/C1=CC2=CC(=O)C(C)(O)C(O)C2=CO1)=C\C(C)CCO (stereo unspecified) | inactive | inactive |  |
| CC(C)(C)c1ccc(S(=O)(=O)Nc2ccc(Cl)cc2C(=O)c2cc[n+]([O-])cc2)cc1 | inactive | inactive |  |
| C=C[C@H]1[C@H](O[C@@H]2O[C@H](CO)[C@@H](O)[C@H](O)[C@H]2O)OC=C(C(=O)OC)[C@H]1CC(=O)O | inactive | inactive |  |
| CC[C@]1(O)CC2CN(CCc3c([nH]c4ccccc34)[C@@](C(=O)OC)(c3cc4c(cc3OC)N(C=O)[C@H]3[C@@](O)(C(=O)OC)[C@H](OC(C)=O)[C@]5(CC)C=CCN6CC[C@]43[C@@H]65)C2)C1 (stereo partly specified) | inactive | 6.4 nM (active) |  |
| CC12CCC(C(OC3OC(COC4OCC(O)(CO)C4O)C(O)C(O)C3O)C1)C(C)(C)O2 (stereo unspecified) | inactive | inactive |  |
| CC(C)=CCC[C@](C)(O[C@@H]1O[C@H](CO)[C@@H](O)[C@H](O)[C@H]1O)[C@H]1CC[C@]2(C)[C@@H]1[C@H](O)CC1[C@@]3(C)CC[C@H](O)C(C)(C)C3[C@@H](O[C@@H]3O[C@H](CO)[C@@H](O)[C@H](O)[C@H]3O)C[C@]12C (stereo partly specified) | inactive | inactive |  |
| CC1(C)CC[C@]2(C(=O)O[C@@H]3O[C@H](CO)[C@@H](O)[C@H](O)[C@H]3O)CC[C@]3(C)C(=CCC4[C@@]5(C)C[C@@H](O)[C@H](O)C(C)(C)C5CC[C@]43C)C2[C@@H]1O (stereo partly specified) | inactive | inactive |  |
| CC1=C(C)C(=O)OC(C(C)C2CCC3C4CC=C5CC(OC6OC(COC7OC(CO)C(O)C(O)C7O)C(O)C(O)C6O)CC(O)C5(C)C4CCC23C)C1 (stereo unspecified) | inactive | inactive |  |
| C=C1C[C@@]23CCC4[C@@](C)(CCC[C@@]4(C)C(=O)OC)C2CC[C@@H]1C3 (stereo partly specified) | inactive | inactive |  |
| CC[C@@H](O)C[C@@H]1C(C)=C[C@@H]2CCCC[C@@H]2[C@@]1(C)C(=O)O | inactive | inactive |  |
| COC(=O)C[C@H]1[C@]2(C)C3=C(C)[C@H](c4ccoc4)C[C@H]3O[C@@H]2[C@H](OC(C)=O)C2[C@](C)(C(=O)OC)C=CC(=O)[C@@]21C (stereo partly specified) | inactive | inactive |  |
| CC1CCC2C(C(=O)O)=COC(O[C@@H]3O[C@H](CO)[C@@H](O)[C@H](O)[C@H]3O)C12 (stereo partly specified) | inactive | inactive |  |
| C=C1C(OC(C)=O)CCC2(C)CC3(OC)OC(=O)C(C)=C3CC12 (stereo unspecified) | inactive | inactive |  |
| C=C(C(=O)OC)C1C(O)CC2(C)C(O)CCC(=O)C2C1O (stereo unspecified) | inactive | inactive |  |
| OCC(CO[C@@H]1O[C@H](CO)[C@@H](O)[C@H](O)[C@H]1O)c1ccc2c(c1)OCO2 (stereo partly specified) | inactive | inactive |  |
| CC1C(=O)CC2C3CCC(C(=O)O)C12CC3(C)CO (stereo unspecified) | inactive | inactive |  |
| CC(C)C[C@H](CC(=O)NO)C(=O)N[C@@H](Cc1ccc2ccccc2c1)C(=O)N[C@@H](C)C(=O)NCCN | inactive | inactive |  |
| CC(C)CNCc1ccc(-c2ccccc2S(=O)(=O)N2CCCC2)cc1 | inactive | inactive |  |
| COC(=O)C1=CO[C@@H](O[C@@H]2O[C@H](CO)[C@@H](O)[C@H](O)[C@H]2O)[C@H]2[C@@H]1CC(OC)O[C@@H]2C (stereo partly specified) | inactive | inactive |  |
| COc1cc(O)c2c(c1)C1=CC(O)C(O)CC1(C)OC2=O (stereo unspecified) | inactive | inactive |  |
| C[C@H](N)C(=O)N[C@@H](Cc1ccc(O)cc1)C(=O)N1CCC[C@H]1C(=O)NCC(=O)N[C@@H](CCCCN)C(=O)N[C@@H](Cc1ccccc1)C(N)=O | inactive |  | 0.961% [at 9.23 µM] |
| C/C1=C\[C@H]2OC(=O)[C@@H](C)[C@@H]2CC/C(C(=O)O)=C/CC1 | inactive | inactive |  |
| COC(=O)c1cc(OC)c(O[C@@H]2O[C@@H](C)[C@H](O)[C@@H](O)[C@H]2O)c(OC)c1 | inactive | inactive |  |
| CC1CC[C@]2(C(=O)O)CC[C@]3(C(=O)O)C(=CCC4[C@@]5(C)CC[C@H](O[C@@H]6O[C@H](CO)[C@@H](O)[C@H](O)[C@H]6O)C(C)(C)C5CC[C@]43C)C2C1C (stereo partly specified) | inactive | inactive |  |
| C=CC1(C)C=C2C(=O)OC(=O)C3=C(CCCC3(C)C)C2(O)CC1 (stereo unspecified) | inactive | inactive |  |
| CC1(C)CCCC2(C)C1CC=C1C(=O)OC(O)C12O (stereo unspecified) | inactive | inactive |  |
| C[C@H](NC(c1cccc2[nH]c(=O)c(=O)[nH]c12)P(=O)(O)O)c1ccc(Br)cc1 (stereo partly specified) | inactive | inactive |  |
